Experiment [1] is described as follows: ATG_CRE_CIS: Attagene CIS-FACTORIAL HepG2 Assay for human cAMP Responsive Element (CRE) binding protein 3 (AID 2282926). The following applies: HepG2 CRE cis-reporter, Attagene multiplexed mRNA; actives raise or lower the signal. Put shortly: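 HepG2 cells transiently transfected with cis-element-driven multiple reporter transcription units; CRE reporter mRNA measured 24 h after dosing by RT-PCR, 6-FAM labelling, HpaI digestion and capillary electrophoresis. Bidirectional fit versus DMSO baseline.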

The target of experiment [2] is CCAAT/enhancer-binding protein beta (Homo sapiens) (UniProt P17676). In words: ATG_C_EBP_CIS: Attagene CIS-FACTORIAL HepG2 Assay for human CCAAT/Enhancer Binding Protein (C/EBP) beta (AID 2282927). The following applies: HepG2 Attagene cis-factorial transcription factor reporter; actives raise or lower the signal. Put shortly: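 Transiently transfected HepG2 (MRTU library, endogenous TF-driven promoters); 24 h dosing; total RNA → oligo(dT) RT → PCR → 6-FAM primer extension → HpaI digest → CE; fit bidirectionally vs DMSO.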

Experiment [3] is described as follows: ATG_DR4_LXR_CIS: Attagene CIS-FACTORIAL HepG2 Assay for human Liver X Receptor (LXR), DR4 submotif (AID 2282929). As to conditions: HepG2 Attagene DR4 cis-reporter, mRNA transcription; actives raise or lower the signal. Put shortly: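 Transiently transfected HepG2 liver cells; cis-regulated reporters; 24 h dosing. RT-PCR plus CE read-out of reporter mRNA. DMSO baseline, bidirectional curve fitting.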

Experiment [4] has as its target Aryl hydrocarbon receptor (Homo sapiens) (UniProt P35869). The experiment in a line: ATG_Ahr_CIS: Attagene CIS-FACTORIAL HepG2 Assay for human Aryl Hydrocarbon Receptor (Ahr) (AID 2282930). The following applies: HepG2 AhR cis-factorial reporter transcription; actives raise or lower the signal. Put shortly:
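Read-out: reporter mRNA quantified by RT-PCR with fluorescent primer extension and capillary electrophoresis. Human HepG2 liver cells carried transfected cis-promoter reporter units and were exposed to chemical for 24 h; gain or loss fitted relative to DMSO.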

A short description of experiment [5]: ATG_AP_1_CIS: Attagene CIS-FACTORIAL HepG2 Assay for human Activator Protein 1 (AP-1) (AID 2282931). As to conditions: HepG2 Attagene cis-factorial AP-1 reporter mRNA; actives raise or lower the signal. Put shortly: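 We transfected HepG2 cells transiently with a set of cis-regulated reporter transcription units, dosed them for 24 h, and quantified reporter mRNA via RT-PCR and capillary electrophoresis, scoring gain or loss of signal relative to DMSO.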

A short description of experiment [6]: ATG_AP_2_CIS: Attagene CIS-FACTORIAL HepG2 Assay for human Activator Protein 2 (AP-2) (AID 2282932). As to conditions: HepG2 AP-2 cis-reporter, Attagene transcription factor profiling; actives raise or lower the signal. Put shortly: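 HepG2 cells transiently transfected with cis-element reporter units and exposed for 24 h. Reporter mRNA measured by RT-PCR, FAM labelling, HpaI digestion and capillary electrophoresis. Changes in either direction fitted relative to DMSO.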

Experiment [7] is described as follows: ATG_BRE_CIS: Attagene CIS-FACTORIAL HepG2 Assay for human Bone Morphogenetic Protein (BMP) Response Element (BRE) (AID 2282933). The following applies: HepG2 BMP response element reporter, Attagene transcription factor profiling; actives raise or lower the signal. Put shortly: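 After a 24 h chemical treatment, transiently transfected HepG2 cells were lysed for RNA; reporter transcripts were quantified by fluorescent RT-PCR and capillary electrophoresis, normalised to DMSO.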

Experiment [8] concerns the target Transcription factor E2F1 (Homo sapiens) (UniProt Q01094). The experiment in a line: ATG_E2F_CIS: Attagene CIS-FACTORIAL HepG2 Assay for human E2F Transcription Factor 1 (AID 2282935). The following applies: HepG2 Attagene cis-reporter, E2F reporter RNA transcripts; actives raise or lower the signal. Put shortly: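 Endogenous E2F1 activity read through cis-promoter reporter units transfected into HepG2. After 24 h compound treatment, reporter mRNA measured by RT-PCR, HpaI digestion and capillary electrophoresis. Bidirectional fit versus DMSO.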

Experiment [9] in a line: ATG_E_Box_CIS: Attagene CIS-FACTORIAL HepG2 Assay for human Enhancer Box (E-box) (AID 2282936). The following applies: HepG2 E-box cis-reporter transcription, actives raise or lower the signal. Put shortly:
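HepG2 cells transiently transfected with multiplexed cis-element reporter units, dosed 24 h; reporter mRNA quantified by RT-PCR, 6-FAM labelling, HpaI digestion and capillary electrophoresis. E-box (USF1) signal fitted bidirectionally vs DMSO.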

Experiment [10] is described as follows: ATG_M_61_CIS: Attagene CIS-FACTORIAL HepG2 Assay for M61 Transcription Factor (Internal Marker) (AID 2282937). The following applies: HepG2 Attagene CIS-FACTORIAL M61 internal marker reporter; actives raise or lower the signal. Put shortly:
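Multiplexed reporter mRNA assay, HepG2 human hepatoma cells, 24 h treatment. Signal: FAM-labelled, HpaI-digested RT-PCR fragments by CE. Fit: bidirectional, baseline DMSO.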

The nature of experiment [11]: ATG_EGR_CIS: Attagene CIS-FACTORIAL HepG2 Assay for human Early Growth Response 1 (EGR1) (AID 2282938). As to conditions: HepG2 Attagene CIS-FACTORIAL EGR reporter mRNA; actives raise or lower the signal. Put shortly:
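Multiplexed cis-reporter system in human hepatoma HepG2 cells, transiently transfected. Cells are dosed for 24 h; reporter transcripts are amplified, fluorescently tagged and sized by capillary electrophoresis, with DMSO as negative control.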

Experiment [12] in a line: ATG_M_19_CIS: Attagene CIS-FACTORIAL HepG2 Assay for M19 Transcription Factor (Internal Marker) (AID 2282939). The following applies: HepG2 Attagene CIS-FACTORIAL M19 internal marker reporter; actives raise or lower the signal. Put shortly: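 In this multiplexed cell assay, transiently transfected HepG2 reporter units report endogenous transcription-factor activity; after 24 hours of treatment, labelled reporter cDNA fragments are quantified by capillary electrophoresis and fitted bidirectionally against DMSO.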

Experiment [13] can be described thus: ATG_Ets_CIS: Attagene CIS-FACTORIAL HepG2 Assay for human Erythroblast Transformation Specific (ETS) (AID 2282941). As to conditions: HepG2 ETS cis-reporter transcription, actives raise or lower the signal. Put shortly:
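HepG2 cells transfected with multiple cis-regulated reporter units measuring endogenous ETS-driven transcription, 24 h after dosing. Reporter mRNA quantified by RT-PCR with capillary electrophoresis; bidirectional fit relative to DMSO.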

Experiment [14] concerns the target Hepatocyte nuclear factor 3-beta (Homo sapiens) (UniProt Q9Y261). In words: ATG_FoxA2_CIS: Attagene CIS-FACTORIAL HepG2 Assay for human Forkhead box A2 (FOXA2) (AID 2282942). The following applies: HepG2 cis-reporter transcription factor activity, 24 h; actives raise or lower the signal. Put shortly: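 Multiplexed cis-element reporter assay in transiently transfected HepG2. Twenty-four hours post-dosing, RNA was reverse-transcribed, amplified, FAM-labelled, HpaI-digested and separated by CE. Activity gain or loss relative to DMSO.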

The nature of experiment [15]: ATG_FoxO_CIS: Attagene CIS-FACTORIAL HepG2 Assay for human Forkhead box O (FoxO) (AID 2282943). The following applies: HepG2 Attagene cis-reporter, FoxO element, mRNA; actives raise or lower the signal. Put shortly:
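Read-out: fluorescence of 6-FAM-labelled reporter cDNA fragments resolved by capillary electrophoresis. Transiently transfected HepG2 cells were dosed for 24 h; activity fitted in both directions relative to DMSO controls.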

Experiment [16] in a line: ATG_GATA_CIS: Attagene CIS-FACTORIAL HepG2 Assay for human GATA Binding Protein (AID 2282944). As to conditions: HepG2 GATA cis-element reporter, Attagene multiplex mRNA; actives raise or lower the signal. Put shortly: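 Measures endogenous transcription factor-driven reporter mRNA in HepG2 cells transiently carrying cis-regulated constructs. 24 h dosing; RNA via oligo(dT) reverse transcription, PCR, HpaI digestion, capillary electrophoresis; fitted relative to DMSO.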

The nature of experiment [17]: ATG_GLI_CIS: Attagene CIS-FACTORIAL HepG2 Assay for human Zinc Finger Protein GLI1 (AID 2282945). As to conditions: HepG2, Attagene cis-factorial reporter mRNA, GLI element; actives raise or lower the signal. Put shortly: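 Transiently transfected HepG2 cells report endogenous transcription factor activity via cis-element-driven reporter units. After 24 h compound exposure, reporter mRNA was measured by RT-PCR with capillary electrophoresis; bidirectional fitting against DMSO baseline.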

The target of experiment [18] is Retinoic acid receptor alpha (Homo sapiens) (UniProt P10276). In words: ATG_DR5_RAR_CIS: Attagene CIS-FACTORIAL HepG2 Assay for human Retinoic Acid Receptor Alpha (RARE), DR5 submotif (AID 2282934). As to conditions: HepG2 Attagene cis-factorial RARE DR5 reporter, mRNA; actives raise or lower the signal. Put shortly:
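Read-out: DR5-driven reporter transcript measured by RT-PCR, 6-FAM primer extension, HpaI digest and capillary electrophoresis. Human HepG2 liver cells carry transiently transfected cis-element reporter constructs; dosing lasts 24 h. Gain or loss of signal fitted against DMSO baseline.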

The nature of experiment [19]: ATG_ERE_CIS: Attagene CIS-FACTORIAL HepG2 Assay for Estrogen Response Element (ERE) (AID 2282940). The following applies: HepG2 ERE cis-reporter, Attagene RNA transcript; actives raise or lower the signal. Put shortly: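 Measuring endogenous transcription factor output, the assay doses transfected HepG2 cells for 24 hours and quantifies reporter transcripts by fluorescent RT-PCR and capillary electrophoresis, with DMSO as baseline.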

These results are taken from PubChem BioAssay (EPA / NIEHS).

The source made the active and inactive calls. Rule for the calls: active = hit-call score of the fitted dose curve at least 0.9, where 1 is the maximum; inactive = score below 0.9.

Sequence of Hepatocyte nuclear factor 3-beta (Homo sapiens) (Q9Y261 whole entry, looked up): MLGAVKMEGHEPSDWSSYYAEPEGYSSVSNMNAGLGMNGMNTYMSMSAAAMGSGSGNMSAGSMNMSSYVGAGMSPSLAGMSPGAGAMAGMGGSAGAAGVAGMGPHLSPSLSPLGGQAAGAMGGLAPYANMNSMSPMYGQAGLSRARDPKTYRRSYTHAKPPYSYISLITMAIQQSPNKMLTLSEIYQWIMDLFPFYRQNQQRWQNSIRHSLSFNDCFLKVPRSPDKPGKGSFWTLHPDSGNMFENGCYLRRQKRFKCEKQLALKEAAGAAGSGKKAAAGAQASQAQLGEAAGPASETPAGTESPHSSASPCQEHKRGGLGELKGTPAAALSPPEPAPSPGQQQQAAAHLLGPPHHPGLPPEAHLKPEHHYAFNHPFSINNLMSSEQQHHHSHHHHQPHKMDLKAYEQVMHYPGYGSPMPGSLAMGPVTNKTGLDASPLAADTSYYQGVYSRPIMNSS
Sequence of CCAAT/enhancer-binding protein beta (Homo sapiens) (P17676 whole entry, looked up): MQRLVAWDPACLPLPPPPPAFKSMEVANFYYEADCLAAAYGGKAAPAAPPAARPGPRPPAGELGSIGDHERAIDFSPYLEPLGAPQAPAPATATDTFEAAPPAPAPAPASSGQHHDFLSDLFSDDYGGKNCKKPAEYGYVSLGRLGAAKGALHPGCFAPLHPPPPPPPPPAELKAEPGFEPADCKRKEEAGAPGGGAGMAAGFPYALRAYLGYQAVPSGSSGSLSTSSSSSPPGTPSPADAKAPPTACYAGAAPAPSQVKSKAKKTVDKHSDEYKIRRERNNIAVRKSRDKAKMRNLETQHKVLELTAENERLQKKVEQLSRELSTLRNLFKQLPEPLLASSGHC
Sequence of Aryl hydrocarbon receptor (Homo sapiens) (P35869 whole entry, looked up): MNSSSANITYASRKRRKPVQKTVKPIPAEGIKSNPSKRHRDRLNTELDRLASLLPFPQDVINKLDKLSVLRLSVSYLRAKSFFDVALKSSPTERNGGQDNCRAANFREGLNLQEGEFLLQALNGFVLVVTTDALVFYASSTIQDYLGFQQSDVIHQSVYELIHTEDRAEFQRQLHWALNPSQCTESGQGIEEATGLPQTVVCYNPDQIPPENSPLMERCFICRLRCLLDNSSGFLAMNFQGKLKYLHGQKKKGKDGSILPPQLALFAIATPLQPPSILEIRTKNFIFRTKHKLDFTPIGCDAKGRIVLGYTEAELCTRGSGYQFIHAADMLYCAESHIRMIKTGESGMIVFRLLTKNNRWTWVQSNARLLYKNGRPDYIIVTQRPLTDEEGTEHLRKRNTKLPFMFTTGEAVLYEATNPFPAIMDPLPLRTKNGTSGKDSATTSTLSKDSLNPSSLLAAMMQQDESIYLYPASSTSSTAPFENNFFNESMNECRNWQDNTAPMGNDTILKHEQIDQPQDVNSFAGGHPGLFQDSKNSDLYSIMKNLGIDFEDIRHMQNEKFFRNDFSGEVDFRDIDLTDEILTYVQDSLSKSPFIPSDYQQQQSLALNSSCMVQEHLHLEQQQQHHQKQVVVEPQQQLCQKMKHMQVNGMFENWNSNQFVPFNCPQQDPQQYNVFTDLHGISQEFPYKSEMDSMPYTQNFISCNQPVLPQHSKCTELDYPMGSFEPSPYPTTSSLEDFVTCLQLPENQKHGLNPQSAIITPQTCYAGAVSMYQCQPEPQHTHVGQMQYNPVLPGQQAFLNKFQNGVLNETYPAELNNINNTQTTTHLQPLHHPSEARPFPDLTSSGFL
Sequence of Transcription factor E2F1 (Homo sapiens) (Q01094 whole entry, looked up): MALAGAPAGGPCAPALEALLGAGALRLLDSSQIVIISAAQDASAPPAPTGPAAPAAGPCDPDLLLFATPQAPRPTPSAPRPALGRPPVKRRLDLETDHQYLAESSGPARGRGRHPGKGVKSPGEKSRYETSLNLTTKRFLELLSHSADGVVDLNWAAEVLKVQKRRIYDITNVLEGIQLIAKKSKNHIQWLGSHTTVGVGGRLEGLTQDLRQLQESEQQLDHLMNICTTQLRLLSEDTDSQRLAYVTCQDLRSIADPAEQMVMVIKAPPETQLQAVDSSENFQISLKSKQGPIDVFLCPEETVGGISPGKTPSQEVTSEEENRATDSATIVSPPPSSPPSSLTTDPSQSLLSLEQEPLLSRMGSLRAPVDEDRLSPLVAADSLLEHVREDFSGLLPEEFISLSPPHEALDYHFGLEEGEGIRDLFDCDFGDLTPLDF
Sequence of Retinoic acid receptor alpha (Homo sapiens) (P10276 whole entry, looked up): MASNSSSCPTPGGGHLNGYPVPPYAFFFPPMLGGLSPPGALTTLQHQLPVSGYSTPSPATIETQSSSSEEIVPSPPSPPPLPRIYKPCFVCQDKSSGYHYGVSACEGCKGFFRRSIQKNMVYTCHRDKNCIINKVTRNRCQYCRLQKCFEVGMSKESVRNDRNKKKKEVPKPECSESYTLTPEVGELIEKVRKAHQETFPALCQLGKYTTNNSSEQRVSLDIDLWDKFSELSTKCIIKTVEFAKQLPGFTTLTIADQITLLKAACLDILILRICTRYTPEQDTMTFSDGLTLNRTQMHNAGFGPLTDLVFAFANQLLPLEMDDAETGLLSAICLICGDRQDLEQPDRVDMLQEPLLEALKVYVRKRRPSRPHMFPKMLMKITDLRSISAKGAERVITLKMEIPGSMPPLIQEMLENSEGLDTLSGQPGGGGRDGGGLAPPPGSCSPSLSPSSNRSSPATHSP

On to `O=C(O)c1ccc([N+](=O)[O-])cc1`, for which the result in experiment [1], in [2], in experiment [3], in experiment [4], in [5] and in experiment [6] was inactive. In addition, the molecule was classed as inactive in experiment [7], in [8], in experiment [9], in experiment [10], in experiment [11] and in [12]. The molecule was called inactive in experiment [13], in experiment [14], in experiment [15], in experiment [16] and in [17].

As for `N#Cc1ccccc1`, the molecule was called inactive in experiment [1], in [2], in experiment [3], in experiment [4], in experiment [5] and in experiment [6]. The molecule was classed as inactive in experiment [7], in [8], in experiment [9], in experiment [11], in experiment [12] and in [13]. Also, the molecule was called inactive in experiment [14], in [15], in [16] and in [17].

Turning to `COc1ccc(NC(=O)CC(C)=O)cc1`, the molecule was called inactive in experiment [1], in experiment [2], in [3], in [5], in [6] and in experiment [7]. Also, the molecule was classed as inactive in [18], in experiment [8], in experiment [9], in [10], in [11] and in experiment [12]. Moreover, the molecule was called inactive in experiment [13], in experiment [14], in experiment [15], in experiment [16] and in experiment [17].

In the case of `C=O`, the call in experiment [1], in experiment [2], in experiment [3], in [4], in [5] and in experiment [6] was inactive. The call in experiment [7], in experiment [18], in experiment [8], in experiment [9], in experiment [10] and in [11] was inactive. For the same molecule, the call in experiment [12], in experiment [13], in experiment [14], in experiment [15], in [16] and in [17] was inactive.

For `CN(C)CCCN`, the molecule was classed as inactive in [1], in experiment [2], in [3], in experiment [4], in experiment [5] and in [6]. In addition, the call in experiment [7], in experiment [8], in [9], in [10], in experiment [11] and in [12] was inactive. Besides, the molecule was called inactive in [19], in experiment [13], in experiment [14], in experiment [15], in experiment [16] and in experiment [17].

As for `CNCCCC12CCC(c3ccccc31)c1ccccc12`, the call in experiment [1], in [2], in experiment [5], in experiment [6], in experiment [7] and in experiment [8] was inactive. The outcome in [9], in experiment [10], in [12], in [19], in [14] and in experiment [15] was inactive. Further, in experiment [16], the molecule was classed as inactive. The AC50 in experiment [3] is 11.1 µM (active); in [11] it was 15.7 µM (active); in [13], 11.1 µM (active); in experiment [17], 15.7 µM (active).

With `CCCCC/C=C/C=C/C=O`, the call in experiment [1], in experiment [2], in experiment [4], in experiment [5], in [6] and in [7] was inactive. The molecule was called inactive in experiment [8], in [9], in experiment [10], in [11], in experiment [12] and in experiment [13]. Besides, the outcome in experiment [14], in [15], in [16] and in [17] was inactive. Besides, in experiment [3], the AC50 is 167 µM (active).

`CC(C=O)Cc1ccc(C(C)C)cc1` (stereo not given): the result in [1], in experiment [2], in experiment [3], in experiment [4], in [6] and in experiment [7] was inactive. The result in experiment [9], in [10], in experiment [11], in experiment [12], in [13] and in experiment [14] was inactive. For the same molecule, the call in experiment [15], in [16] and in experiment [17] was inactive.
